Experimental data: PubChem BioAssay AID1851 (National Center for Advancing Translational Sciences (NCATS), 2009)
The campaign covered roughly 16,000 compounds. About 5,100 (32%) were called active. Not shown: some 25% with an inconclusive outcome. The call rests on the fitted dose curve; in most records, active means well fitted curve in the direction sought with a large enough effect; inconclusive means small, poorly fitted or top-dose-only effect, or effect the other way; inactive means no such curve, though single readings can be large or run the other way. This is one part of the list. A structure can be active in one record and inactive in another.
On the % scale 0 is the no-effect control and ±100 the full control effect.

What follows are molecules tested against Cytochrome P450 3A4 (Homo sapiens) (UniProt P08684) (assay: Cytochrome panel assay with activity outcomes). Conditions: recombinant CYP, pro-luciferin dealkylation, luminescence, p450-cyp3a4; series mostly up to 57.1 µM.
Sequence of Cytochrome P450 3A4 (Homo sapiens) (P08684 whole entry, looked up): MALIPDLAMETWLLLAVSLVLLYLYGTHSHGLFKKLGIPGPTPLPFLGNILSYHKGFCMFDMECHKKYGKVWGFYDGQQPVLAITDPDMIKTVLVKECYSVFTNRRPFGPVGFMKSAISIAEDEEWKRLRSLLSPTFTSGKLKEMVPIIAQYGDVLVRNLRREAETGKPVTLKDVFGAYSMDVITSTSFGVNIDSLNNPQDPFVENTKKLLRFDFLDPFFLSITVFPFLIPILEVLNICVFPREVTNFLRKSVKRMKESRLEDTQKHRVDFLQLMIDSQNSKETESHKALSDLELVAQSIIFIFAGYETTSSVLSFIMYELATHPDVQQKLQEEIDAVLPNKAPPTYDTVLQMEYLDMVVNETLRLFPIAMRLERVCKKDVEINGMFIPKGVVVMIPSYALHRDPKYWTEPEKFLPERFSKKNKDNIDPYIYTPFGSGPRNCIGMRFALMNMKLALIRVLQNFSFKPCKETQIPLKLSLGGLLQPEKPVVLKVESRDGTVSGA
With `N[C@H](CCl)C(=O)O` the activity, negative = inhibition was “inactive”. For `COC(=O)[C@H]1C(=O)c2ccccc2O[C@@](C(=O)OC)(c2ccccc2)[C@@H]1c1ccccc1`, the AC50 was 3.98 µM (active). `C[C@@]12CC[C@H]3[C@H](CC=C4C[C@@H](O)CC[C@@]43C)[C@@H]1CC[C@@H]2N(CCO)CCO` was tested, and the activity, negative = inhibition was 12.7% [at 11.4 µM] (inactive). For `Cc1ccc(NC(=[OH+])c2cc3ccccc3cc2O)c(C)c1.Cc1ccc(NC(=[OH+])c2cc3ccccc3cc2O)c(C)c1.[Ni]`, the activity, negative = inhibition was -23% [at 11.4 µM] (inactive). With `COC(=O)[C@H](N)CCCN=C(N)N[N+](=O)[O-]` the activity, negative = inhibition was “inactive”. In the case of `CC[C@]1([C@H]2O[C@@H]([C@@H]3O[C@](O)(CO)[C@@H](C)C[C@H]3C)C[C@H]2C)CC[C@@H]([C@]2(C)CC[C@@]3(C[C@@H](O)[C@@H](C)[C@@H]([C@H](C)[C@H](OC)[C@H](C)C(=O)O)O3)O2)O1`, the activity, negative = inhibition is reported as “inactive”. `CC[C@H](CO)NC(=O)[C@@H]1C=C2c3cccc4c3c(cn4C)C[C@@H]2N(C)C1` was tested, and the activity, negative = inhibition was “inactive”. For `CN1Cc2c(ccc3c2OCO3)[C@@H]2[C@@H](O)Cc3cc4c(cc3[C@@H]21)OCO4`, the AC50 was 5.01 µM (active). For `CC[C@]1(c2cccc(O)c2)CCCCN(C)C1`, the activity, negative = inhibition was “inactive”. For `COc1cc(OC)c(/C=C2/C(=O)Nc3ccccc32)c(OC)c1`, the AC50 was 2.51 µM (active). In the case of `O=C1CS[C@@H](c2ccccc2Cl)c2cc(Cl)ccc2N1`, the activity, negative = inhibition is reported as “inactive”. With `N#CCCN` the activity, negative = inhibition was “inactive”. With `C[N+](C)(C)CC#CCN1CCCC1=O` the activity, negative = inhibition was “inactive”. With `C[C@@]12C=CC(=O)C=C1CC[C@@H]1C2=CC[C@]2(C)[C@@H]1CC[C@H]2C(=O)CN1CCN(c2cc(N3CCCC3)nc(N3CCCC3)n2)CC1` the AC50 was 3.16 µM (active). In the case of `O=C(O)[C@H]1[C@H](C(=O)O)[C@H]2CC[C@@H]1O2`, the activity, negative = inhibition is reported as “inactive”. In the case of `Clc1ccccc1-c1cncnc1NCCc1cnc[nH]1`, the AC50 is reported as 0.501 µM (active). In the case of `C[C@H]1C(=O)O[C@@H]2CCN3CC=C(COC(=O)[C@@](C)(O)[C@@]1(C)O)[C@H]23`, the activity, negative = inhibition is reported as “inactive”. `COc1cc(CNC(=O)CCCC/C=C\C(C)C)ccc1O` was tested, and the AC50 was 3.98 µM (active). With `COc1ccc2[nH]cc(C3=CCNCC3)c2c1` the AC50 was 1.26 µM (active). `NCCc1c[nH]c2ccc(O)cc12` was tested, and the activity, negative = inhibition was “inactive”. `Cc1cccc([C@H](C)c2cnc[nH]2)c1C` was tested, and the AC50 was 0.158 µM (active). In the case of `O=C1C=C2C=C[C@H]3C[C@@]2(O1)[C@H]1CCCCN31`, the activity, negative = inhibition is reported as “inactive”. `COc1ccc(NC(=O)NC2CC3CCCC(C2)N3Cc2ccccc2)cc1` (stereo not given) was tested, and the activity, negative = inhibition was “inactive”. In the case of `CCOC(=O)N(c1ccccc1)P1(=S)OCCO1`, the activity, negative = inhibition is reported as -25.1% [at 11.4 µM] (inactive). With `c1ccc2nc(N3CCNCC3)ccc2c1` the activity, negative = inhibition was “inactive”. For `CCN(CCCl)Cc1ccccc1Br`, the activity, negative = inhibition was “inactive”. For `CCCN(C/C=C\I)[C@@H]1CCc2ccc(O)cc2C1`, the activity, negative = inhibition was “inactive”. In the case of `COC(=O)[C@@H]1[C@@H]2C[C@H]3c4[nH]c5cc(OC)ccc5c4CCN3C[C@@H]2C[C@H](OC(=O)/C=C\c2cc(OC)c(OC)c(OC)c2)[C@H]1OC`, the activity, negative = inhibition is reported as “inactive”. For `CN1CCc2nc3ccc(F)cc3c(C(N)=O)c2C1`, the activity, negative = inhibition was “inactive”. With `c1ccc(CCN2CCOCC2)nc1` the activity, negative = inhibition was -6.24% [at 11.4 µM] (inactive). For `CN1CCc2cccc(Cl)c2CC1`, the activity, negative = inhibition was “inactive”. In the case of `O=P(O)(O)CCP(=O)(O)O`, the activity, negative = inhibition is reported as 6.5% [at 11.4 µM] (inactive). In the case of `CN1CCN(c2ccc3ccccc3n2)CC1`, the activity, negative = inhibition is reported as “inactive”. For `Cc1sc2ccccc2c1CC1=NCCN1`, the activity, negative = inhibition was “inactive”. In the case of `C[C@H]1CC[C@@]2(NC1)O[C@@H]1C[C@H]3[C@@H]4CC=C5C[C@@H](O)CC[C@]5(C)[C@@H]4CC[C@]3(C)[C@@H]1[C@@H]2C`, the activity, negative = inhibition is reported as “inactive”. `CN(N=O)C(=O)N[C@H]1[C@@H](O)[C@H](O)[C@H](CO)O[C@@H]1O` was tested, and the activity, negative = inhibition was “inactive”. In the case of `CC(=O)c1ccc2c(c1)N(CCCN(C)C)c1ccccc1S2`, the activity, negative = inhibition is reported as -19.6% [at 25.6 µM] (inactive). `CN1[C@@H]2CC[C@H]1CC(OC(=O)c1cc(Cl)cc(Cl)c1)C2` (stereo not given in full) was tested, and the activity, negative = inhibition was “inactive”. `c1cncc([C@@H]2CCCCN2)c1` was tested, and the activity, negative = inhibition was “inactive”. For `Nc1ccc(CCN2CCN(c3cccc(C(F)(F)F)c3)CC2)cc1`, the AC50 was 7.94 µM (active). For `CNC[C@H](O)c1ccc(O)c(OC)c1`, the activity, negative = inhibition was “inactive”. With `CN1CCCC2(CCN(C(=O)c3ccncc3)CC2)C1` the activity, negative = inhibition was “inactive”. `CCN(CC)CCn1ncc2c(N)ncnc21` was tested, and the activity, negative = inhibition was -6.29% [at 11.4 µM] (inactive). With `O=[N+]([O-])c1ccc(N2CCNCC2)cc1NCC1CCCO1` (stereo not given) the activity, negative = inhibition was “inactive”. For `COc1ccc2[nH]cc(CCN)c2c1`, the activity, negative = inhibition was “inactive”. With `NCCCN1CCN(c2ccccc2)CC1` the activity, negative = inhibition was -17.3% [at 11.4 µM] (inactive). In the case of `NP(N)(=O)NC(=O)c1ccc(F)cc1`, the activity, negative = inhibition is reported as “inactive”. In the case of `CC[C@@H]1[C@@H]2C[C@H]3[C@H]4N(C)c5ccccc5[C@@]45C[C@@H]([C@@H]2[C@@H]5O)N3[C@H]1O`, the activity, negative = inhibition is reported as “inactive”. `C[N+]1(C)[C@@H]2CC[C@H]1CC(OC(=O)c1c[nH]c3ccccc13)C2` (stereo not given in full) was tested, and the AC50 was 7.94 µM (active). With `CCCN(CCC)C1Cc2cc(OC)c(OC)cc2C1` the activity, negative = inhibition was “inactive”. With `Cc1[nH]c2ccc(O)cc2c1CCN` the activity, negative = inhibition was “inactive”. `CNC(=O)Oc1ccc2c(c1)[C@@]1(C)CCN(C)[C@@H]1N2C` was tested, and the activity, negative = inhibition was “inactive”. In the case of `CNCC/C=C\c1cccnc1`, the activity, negative = inhibition is reported as “inactive”. `CC(C)CN1CC[C@@]2(CCCN(C(=O)Oc3ccccc3)C2)C1` was tested, and the AC50 was 12.6 µM (active). For `O=C1c2cc([N+](=O)[O-])ccc2-c2ccc3c4ccc5c6c(ccc(c7ccc1c2c73)c64)C(=O)c1cc([N+](=O)[O-])ccc1-5`, the activity, negative = inhibition was -21% [at 11.4 µM] (inactive). `Ic1cncc(OC[C@@H]2CCN2)c1` was tested, and the activity, negative = inhibition was “inactive”. `O=C1NCN(c2ccccc2)C12CCN(CCCOc1ccc(F)cc1)CC2` was tested, and the activity, negative = inhibition was “inactive”. For `CCC1C(=O)OCC1Cc1cncn1C` (stereo not given), the AC50 was 15.8 µM (active). In the case of `C=C(C)[C@H]1CC[C@]2(C(=O)O)CC[C@]3(C)[C@@H](CC[C@H]4[C@@]5(C)CC[C@@H](O)C(C)(C)[C@@H]5CC[C@@]43C)[C@H]12`, the activity, negative = inhibition is reported as “inactive”. In the case of `CC[C@@H]1CN2CCc3cc(OC)c(OC)cc3[C@H]2C[C@@H]1C[C@@H]1NCCc2cc(O)c(OC)cc21`, the activity, negative = inhibition is reported as “inactive”. With `COc1ccc(CCNc2cc(-c3ccccc3)nc3ncnn23)cc1` the AC50 was 5.62 µM (active). `C[C@H](Br)C(=O)c1ccc2cc(Br)c3ccccc3c2c1` was tested, and the activity, negative = inhibition was -23.5% [at 11.4 µM] (inactive). For `NC(=O)CN1C[C@@H](O)CC1=O`, the activity, negative = inhibition was “inactive”. In the case of `CNC(C)Cc1ccccc1Sc1ccc(O)cc1` (stereo not given), the activity, negative = inhibition is reported as -6.72% [at 2.29 µM] (inactive). For `C[C@@]12CC(=O)[C@H]3[C@@H](CCC4=CC(=O)CC[C@]43C)[C@H]1CCC2=O`, the activity, negative = inhibition was -41.1% [at 25.6 µM] (inactive). In the case of `CS(=N)(=O)CC[C@@H](N)C(=O)O` (stereo not given in full), the activity, negative = inhibition is reported as “inactive”. For `c1cc(CN2CCC3(CCNCC3)CC2)ccn1`, the activity, negative = inhibition was “inactive”. In the case of `CC(C)CN1CCCC2(CCN(C(=O)c3ccncc3)CC2)C1`, the AC50 is reported as 12.6 µM (active). `CC(C)C12CN3CC(C(C)C)(CN(C1)C3c1cccnc1)C2=O` (stereo not given) was tested, and the AC50 was 2.24 µM (active). In the case of `CCCN1CCC[C@@H]2Cc3[nH]ncc3C[C@H]21`, the activity, negative = inhibition is reported as “inactive”. For `O=C(O)CP(=O)(O)c1ccc(Cl)cc1`, the activity, negative = inhibition was “inactive”. For `COc1ccc(C[C@H]2NC[C@H](O)[C@@H]2OC(C)=O)cc1`, the activity, negative = inhibition was “inactive”. `C=CCn1c(O)c(C(C)=NCCCN2CCOCC2)c(=O)[nH]c1=O` was tested, and the activity, negative = inhibition was “inactive”. For `N#CCCCC[N+]12CN3CN(CN(C3)C1)C2`, the activity, negative = inhibition was -1.78% [at 11.4 µM] (inactive). For `CCC1=C(C[C@H]2NCCc3ccccc32)C[C@@H]2c3cc(OC)c(OC)cc3CCN2C1`, the activity, negative = inhibition was -26.3% [at 11.4 µM] (inactive). In the case of `C[C@H](N)Cc1c[nH]c2ccc(O)cc12`, the activity, negative = inhibition is reported as “inactive”. With `C=C[C@H]1CN2CC[C@@H]1C[C@H]2[C@@H](O)c1ccnc2ccccc12` the activity, negative = inhibition was “inactive”. For `CC[C@@]1(O)C(=O)OCc2c1cc1n(c2=O)Cc2cc3ccccc3nc2-1`, the AC50 was 6.31 µM (active) and inactive. With `COc1cc2c(cc1OC)[C@@H]1C(=O)c3ccc4c(c3O[C@@H]1CO2)C=CC(C)(C)O4` the AC50 was 15.8 µM (active). With `CC[C@@]1(O)C(=O)OCc2c1cc1n(c2=O)Cc2cc3c(NC(=O)CN)cccc3nc2-1` the activity, negative = inhibition was 0.232% [at 11.4 µM] (inactive). In the case of `Cc1cc(Cc2cc(C)c(N)cc2N)c(N)cc1N`, the activity, negative = inhibition is reported as -12.7% [at 11.4 µM] (inactive). With `O=C(O)C[C@H]1NCc2cc3ccccc3nc21` the activity, negative = inhibition was -6.42% [at 11.4 µM] (inactive). For `CC(C)[N+](C)(CCC(C(N)=O)(c1ccccc1)c1ccccc1)C(C)C`, the activity, negative = inhibition was “inactive”. For `COc1ccc(C[C@H]2c3cc(OC)c(OC)cc3CCN2C)cc1OC`, the activity, negative = inhibition was “inactive”. `C=C[C@]12CN(C)[C@H]3C1[C@@]1(C(=O)Nc4ccccc41)[C@H]1C[C@H]2[C@H]3CO1` was tested, and the activity, negative = inhibition was “inactive”. In the case of `Cn1c(O)c(C(c2ccccn2)c2c(O)n(C)c(=S)n(C)c2=O)c(=O)n(C)c1=S`, the AC50 is reported as 0.794 µM (active). `CC(=O)c1c(O)c(C)c(O)c(Cc2c(O)c3c(c(C(=O)/C=C\c4ccccc4)c2O)OC(C)(C)C=C3)c1O` was tested, and the AC50 was 12.6 µM (active). In the case of `COc1ccc(C(=O)O[C@H]2CC[C@@]3(C)[C@H]4CC[C@H]5[C@]3(C[C@]3(O)[C@H]6CN7C[C@H](C)CC[C@H]7[C@](C)(O)[C@]6(O)[C@H](O)C[C@]53O)O[C@]24O)cc1OC`, the activity, negative = inhibition is reported as -3.45% [at 11.4 µM] (inactive). `C[C@@H]1CC[C@@H]2N(C1)C[C@H]1[C@@](O)([C@H](O)C[C@]3(O)[C@H]4CC[C@H]5[C@]6(O)O[C@]4(C[C@]13O)[C@@]5(C)CC[C@@H]6O)[C@@]2(C)O` was tested, and the activity, negative = inhibition was -1.62% [at 11.4 µM] (inactive). In the case of `C[C@]12CC[C@H]3c4ccc(O)cc4CC[C@@H]3[C@H]1CC[C@@H]2OP(=O)(O)O`, the activity, negative = inhibition is reported as 0.528% [at 11.4 µM] (inactive). `COc1cc2c3cc1Oc1cc(ccc1O)C[C@@H]1c4c(cc(OC)c(O)c4Oc4cccc(c4)C[C@H]3N(C)CC2)CC[N+]1(C)C` was tested, and the activity, negative = inhibition was “inactive”. In the case of `CN(C)C(=O)Oc1cc(OC(=O)N(C)C)cc([C@@H](O)CNC(C)(C)C)c1`, the activity, negative = inhibition is reported as “inactive”. In the case of `COC(=O)c1c(C)ccc2c(O)c3c(cc12)C(=O)c1c2c(cc(O)c1C3=O)[C@@]1(C)O[C@@](C)(O2)[C@@H](O)[C@H](N(C)C)[C@H]1O`, the activity, negative = inhibition is reported as -1.78% [at 11.4 µM] (inactive). With `CC(C)c1ccc(C(O)(C(=O)O)c2ccc(C(C)C)cc2)cc1` the activity, negative = inhibition was 19.4% [at 11.4 µM] (inactive). `C=C(CC1(CNP(=O)(c2ccccc2)c2ccccc2)CC1)c1ccccc1` was tested, and the AC50 was 3.98 µM (active).
